Experimental data reported in the supplement of paper PMC7156485.
± gives the standard deviation of the averaged measurements.

Key:
Settings in all cases: concentration: 10 µM; 24 h
HCC1569 [1] = experiment: cell number relative to DMSO (% of DMSO); higher = more cells (less growth inhibition / toxicity)
In short: (§1)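 H1.0 nuclear intensity or cell number is expressed as percent of the plate control, with the median of replicates taken. HCC1569 and TDF cells were treated with compounds at 10 µM for 24 h at 37 °C, in triplicate, then fixed and immunostained for H1.0 with DAPI as a nuclear stain. HCC1569 values were smoothed to correct for positional effects.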

TDF [2] = experiment: as above
In short: as §1

TDF [3] = experiment: H1.0 immunofluorescence intensity relative to DMSO (% of DMSO); higher = stronger H1.0 induction, active = 120 or more
In short: as §1

HCC1569 [4] = experiment: H1.0 immunofluorescence intensity relative to DMSO (% of DMSO); higher = stronger H1.0 induction, active = 140 or more
In short: as §1
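For H1.0 immunofluorescence intensity relative to DMSO in this document: TDF is a line of transformed human dermal fibroblasts of mesenchymal origin.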
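For cell number relative to DMSO in this document: TDF denotes transformed human dermal fibroblasts of mesenchymal origin.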

| SMILES | cell number (HCC1569 [1]) | cell number (TDF [2]) | H1.0 immunofluorescence intensity (TDF [3]) | H1.0 immunofluorescence intensity (HCC1569 [4]) |
| --- | --- | --- | --- | --- |
| O=c1[nH]c2ccccc2n1CCN1CCN(c2cccc(C(F)(F)F)c2)CC1 | 103 | 111 | 95.8 (inactive) | 101 (inactive) |
| Nc1nc2ccc(OC(F)(F)F)cc2s1 [Riluzole] | 98.4 | 98.6 | 94.6 (inactive) | 94.6 (inactive) |
| Nc1nc(N)c2nc(CNc3ccc(C(=O)NC(CCC(=O)O)C(=O)O)cc3)cnc2n1 (stereo unspecified) [Aminopterin] | 80.8 | 87.6 | 87.8 (inactive) | 75.9 (inactive) |
| COc1ccc(CN2CCN(C(c3ccc(F)cc3)c3ccc(F)cc3)CC2)c(OC)c1OC [Lomerizine] | 102 | 98.8 | 92.3 (inactive) | 105 (inactive) |
| CC(=O)NCCc1c(Cc2ccccc2)[nH]c2ccccc12 [N-[2-(2-benzyl-1H-indol-3-yl)ethyl]acetamide] | 101 | 92.4 | 104 (inactive) | 98.9 (inactive) |
| CC(C)CC(NC(=O)C(O)C(N)Cc1ccccc1)C(=O)O.Cl (stereo unspecified) [Epibestatin hydrochloride] | 105 | 96.3 | 91.8 (inactive) | 100 (inactive) |
| CC(C)(Oc1ccc(CCNC(=O)c2ccc(Cl)cc2)cc1)C(=O)O [Bezafibrate] | 98.4 | 105 | 97.9 (inactive) | 105 (inactive) |
| C[N+](C)(C)CCOC(N)=O [Carbamylcholine] | 103 | 107 | 93.3 (inactive) | 99.8 (inactive) |
| CCNC(=O)CC[C@H](N)C(=O)O [L-Theanine] | 103 | 103 | 102 (inactive) | 95.6 (inactive) |
| OC1(c2ccc(Cl)cc2)CCN(Cc2c[nH]c3ccccc23)CC1 | 94.6 | 93 | 106 (inactive) | 103 (inactive) |
| COc1ccc(OC)c2c(=S)c3ccccc3[nH]c12 | 105 | 92 | 106 (inactive) | 111 (inactive) |
| CC(=O)C1=C(O)C=C2Oc3c(C(C)=O)c(O)c(C)c(O)c3C2(C)C1=O (single isomer, unassigned; (+)) [(+)-Usnic acid] | 100 | 109 | 96.7 (inactive) | 91.2 (inactive) |
| NC(=O)c1ncn(C2OC(CO)C(O)C2O)n1 (stereo unspecified) [Ribavirin] | 97.5 ± 3 | 105 ± 3.3 | 94.5 (inactive) | 112 (inactive) |
| Cn1c(=O)c2[nH]cnc2n(C)c1=O [Aminophylline] | 103 | 115 | 98.7 (inactive) | 96.4 (inactive) |
| CCC(C)(C)c1ccc(CC(C)CN2CC(C)OC(C)C2)cc1 (stereo unspecified) [Amorolfine] | 94.1 | 98.9 | 94.6 (inactive) | 110 (inactive) |
| CCCCC(=O)N(Cc1ccc(-c2ccccc2-c2nn[nH]n2)cc1)[C@H](C(=O)O)C(C)C | 98.8 | 112 | 93.7 (inactive) | 100 (inactive) |
| COc1ccc(-c2coc3cc(O)cc(O)c3c2=O)cc1 [Biochanin A] | 106 | 97.4 | 93.9 (inactive) | 90.6 (inactive) |
| CCC(C)C(O)C(C)C(=O)C(C)C=C(C)CC(C)C1OC(=O)C1CC (stereo unspecified) [Ebelactone B] | 102 | 104 | 99.9 (inactive) | 89.2 (inactive) |
| OCC1OC(n2cnc3c(NC4CCCCC4)ncnc32)C(O)C1O (stereo unspecified) [N6-Cyclohexyladenosine] | 100 | 105 | 97.9 (inactive) | 92.8 (inactive) |
| Cl.Nc1cc(Cl)c(NC2=NCCN2)c(Cl)c1 [p-Aminoclonidine hydrochloride] | 100 | 114 | 97.1 (inactive) | 88.3 (inactive) |
| CCCCCCCCCCCCCCCCOCC(COCC(F)(F)F)OP(=O)([O-])OC.[Li+] (stereo unspecified) | 102 | 93.8 | 99.5 (inactive) | 92.3 (inactive) |
| CCCCC1(C2CCCC2)Cc2cc(OCC(=O)O)c(Cl)c(Cl)c2C1=O (stereo not drawn) [R(+)-Butylindazone] | 98.8 | 107 | 86.7 (inactive) | 91.3 (inactive) |
| NC(=O)Nc1sc(-c2ccc(F)cc2)cc1C(N)=O [IKK-2 Inhibitor IV] | 80.1 | 103 | 95.8 (inactive) | 186 (active) |
| CCCCCC(O)C=CC1C=CC(=O)C1CCCCCCC(=O)O (stereo unspecified) [Prostaglandin A1] | 97 ± 5.2 | 98 ± 2.2 | 93.3 (inactive) | 93.8 (inactive) |
